Assay results published in the supplement of paper PMC10981050.
Where “and” joins values, the source holds several entries; their conditions need not be identical. Equal entries are not always repeated. Structures can show the parent of a compound that is named as a salt.

Assays:
Test in all cases: cell viability relative to vehicle control; higher = less cytotoxic
Conditions in all cases: 10 µM
K562 = system: K562
Procedure, shortened: (§1)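 Each screen used CRISPR-edited mutant and wild-type clones from four leukaemia lines. Compounds were acoustically dispensed at a single 10 µM dose, and CellTiter-Glo luminescence was read after 48 h with the supernatant first removed. Viability was analysed in Genedata Screener and given as percent of the on-plate vehicle control.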

MARIMO = system: MARIMO
Procedure, shortened: as §1

MOLM14 = system: MOLM14
Procedure, shortened: as §1

OCI-AML2 = system: OCI-AML2
Procedure, shortened: as §1

SMILES	cell viability (K562; SRSF2 genotype: SRSF2 P95H/wt)	cell viability (K562; SRSF2 genotype: SRSF2 wt/wt) [%]	cell viability (MARIMO; SRSF2 genotype: SRSF2 P95H/wt) [%]	cell viability (MARIMO; SRSF2 genotype: SRSF2 wt/wt) [%]	cell viability (MOLM14; SRSF2 genotype: SRSF2 P95H/wt) [%]	cell viability (MOLM14; SRSF2 genotype: SRSF2 wt/wt) [%]	cell viability (OCI-AML2; SRSF2 genotype: P95H/wt) [%]	cell viability (OCI-AML2; SRSF2 genotype: wt/wt) [%]
CCCC(=O)Nc1ccc(OCC(O)CNC(C)C)c(C(C)=O)c1 (stereo not given) [Acebutolol HCl]	96.2% and 86.2%	86.2	97.3	95.1	92.4	93.3	94.9	91.7
O=C(Cn1cnnn1)N[C@@H]1C(=O)N2C(C(=O)O)=C(CSc3nncs3)CS[C@H]12 [Ceftezole]	102% and 97.3%	103	96.3	105	105	104	103	109
CCCCCOC(=O)Nc1nc(=O)n([C@@H]2O[C@H](C)[C@@H](O)[C@H]2O)cc1F [Capecitabine (Xeloda)]	102% and 99.8%	104	99.7	108	101	101	92.8	99.2
C[C@@H]1O[C@@H](OC[C@H]2O[C@@H](Oc3cc(O)c4c(=O)cc(-c5ccc(O)cc5)oc4c3)[C@H](O[C@@H]3O[C@@H](C)[C@H](O)[C@@H](O)[C@H]3O)[C@@H](O)[C@@H]2O)[C@H](O)[C@H](O)[C@H]1O [ligustroflavone]	103%	106	97.1	105	90.7	103	107	108
CC(=O)Oc1ccccc1C(=O)Nc1ncc([N+](=O)[O-])s1 [Nitazoxanide (Alinia, Annita)]	78.4% and 85.8%	78.4	94.8	90.9	92.5	89.7	87.5	85.5
C=C(C)[C@@H]1CC[C@]2(C(=O)O)CC[C@]3(C)[C@H](CC[C@@H]4[C@@]5(C)CC[C@H](O)C(C)(C)[C@@H]5CC[C@]43C)[C@@H]12 [Betulinic acid]	72% and 77.2%	80.1	82.3	51.4	86.7	89.3	61.9	65
COc1ccc(CCO[C@@H]2O[C@H](CO[C@@H]3OC[C@H](O)[C@H](O)[C@H]3O)[C@@H](OC(=O)/C=C/c3ccc(O)c(OC)c3)[C@H](O[C@@H]3O[C@@H](C)[C@@H](O)[C@@H](O)[C@H]3O)[C@H]2O)cc1O [Angoroside C]	107% and 103%	111	101	96.2	113	106	105	95.5
Cc1noc(-c2ccc(CSCCC(=O)O)cc2)c1NC(=O)OC(C)c1ccccc1Cl (stereo not given)	106% and 105%	104	101	113	104	102	104	111
COc1c/c(=C2\C=c3ccccc3=N2)[nH]/c1=C\c1[nH]c(C)cc1C [Obatoclax mesylate (GX15-070)]	2.96% and 5.97%	9.27	23.4	23.6	6.74	7.58	2.7	13.3
O=C(C[S+]([O-])Cc1ccco1)NC/C=C\COc1cc(CN2CCCCC2)ccn1 (stereo not given) [Lafutidine]	104% and 105%	102	104	104	96.9	101	105	108
COCCNC(=O)Nc1ccc2nc(-c3cccs3)c(-c3cccs3)nc2c1 [ACSS2 inhibitor]	82.9% and 79.4%	84.3	85.1	97.7	89.1	94.8	91.5	95.1
c1cc(CN2CCCNCCNCCCNCC2)ccc1CN1CCCNCCNCCCNCC1 [Plerixafor]	93.9% and 99.1%	99.1	96.2	100	94.8	94.7	103	96.9
Cc1cc(=O)oc2cc(O)ccc12 [4-Methylumbelliferone (4-MU)]	107% and 96.8%	99.6	98.5	96.7	102	102	100	99.9
CC(C)=C[C@H]1C[C@](C)(O)[C@@H]2[C@H]3CC[C@@H]4[C@@]5(C)CC[C@H](OC6OC[C@H](O)[C@H](O[C@@H]7O[C@H](CO[C@@H]8O[C@H](CO)[C@@H](O)[C@H](O)[C@H]8O)[C@@H](O)[C@H](O)[C@H]7O[C@@H]7OC[C@@H](O)[C@H](O)[C@H]7O)[C@H]6O[C@@H]6O[C@@H](C)[C@H](O)[C@@H](O)[C@H]6O)C(C)(C)[C@@H]5CC[C@@]4(C)C34CO[C@@]2(C4)O1 (stereo not given in full) [Jujuboside A]	109% and 107%	102	101	104	109	102	91.6	101
COc1ccc2[nH]c([S@@+]([O-])Cc3ncc(C)c(OC)c3C)nc2c1 [NEXIUM (esomeprazole magnesium)]	101% and 97.4%	104	97	107	92	98.6	90.5	94.8
CCN(CC)CC#CCOC(=O)C(O)(c1ccccc1)C1CCCCC1 (stereo not given) [Oxybutynin chloride]	94.9% and 97.5%	88.6	79.8	96	83	101	80.8	91.8
CNCc1ccc(-c2cc(-c3nc(-c4ccc(S(=O)(=O)C(C)C)cc4)cnc3N)on2)cc1	3.16% and 2.89%	1.89	0.36	0.32	0.28	0.34	0.39	0.9
O=C(Nc1cccc2c(=O)cc(-c3nnn[nH]3)oc12)c1ccc(OCCCCc2ccccc2)cc1 [Pranlukast]	103%	104	106	114	101	104	105	113
CC(C)=C1CC[C@@H](C)CC1=O [Pulegone]	95.9% and 92.3%	93	101	95.6	98.1	96.3	96	98.7
CN(C)C(=S)NN=C(c1ccccn1)c1ccccn1	30% and 40.3%	30.9	11.5	20.1	1.77	0.87	10.9	10.6
